Where a name gives a salt, the structure may show the parent alone.
Test system: MDA-MB-468
Assay: phospho-S6 immunofluorescence (DAPI-normalised), per-plate z-score; higher = higher phospho-S6 signal (less pathway suppression)
Details: 24 h
Protocol: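 GPCR-targeted compound library (MedChemExpress HY-L006) tested on MDA-MB-468 PTEN-null TNBC cells in 384-well plates at 0.1, 1 or 10 uM, combined with vehicle, GDC0941 450 nM or lapatinib 1 uM, for 24 h. Phospho-S6 (S240/244) immunofluorescence normalised to DAPI and expressed as a per-plate z-score; values are the mean of biological triplicates.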

| Structure (SMILES) | phospho-S6 immunofluorescence (z-score) (co-treatment: GDC0941 450 nM) | phospho-S6 immunofluorescence (z-score) (co-treatment: lapatinib 1 uM) | phospho-S6 immunofluorescence (z-score) (co-treatment: vehicle) |
| --- | --- | --- | --- |
| CN1[C@@H]2CC(O)C[C@H]1[C@@H]1O[C@@H]12 (some centres undefined) [Scopine (hydrochloride)] (compound 10 µM) | 1.05 | 0.28 | -1.09 |
| COC(=O)C1=CCCN(C)C1 [Arecoline (hydrobromide)] (compound 10 µM) | 0.22 | 0.44 | 0.56 |
| O=c1[nH]c2ccccc2n1CCCN1CCC(n2c(=O)[nH]c3cc(Cl)ccc32)CC1 [Domperidone] (compound 10 µM) | 0.19 | 0.25 | 1.62 |
| O=C1CCC[C@@H]2[C@H]3CCCN4CCC[C@@H](CN12)[C@@H]34 [Matrine] (compound 10 µM) | -0.52 | -0.53 | -0.24 |
| O=Cc1cn(Cc2ccc(Cl)cc2)c2ccccc12 [Oncrasin-1] (compound 10 µM) | -3.49 | -7.38 | -9.12 |
| CN1C(=O)COc2c(C(=O)NC3CN4CCC3CC4)cc(Cl)cc21 (centres undefined) [Azasetron (hydrochloride)] (compound 10 µM) | 0.53 | 0.2 | 1.23 |
| O=C(C[S+]([O-])C(c1ccccc1)c1ccccc1)NO (centres undefined) [Adrafinil] (compound 10 µM) | -0.02 | 0.28 | -0.05 |
| CN(C)C(=O)Oc1cc(OC(=O)N(C)C)cc(C(O)CNC(C)(C)C)c1 (centres undefined) [Bambuterol (hydrochloride)] (compound 10 µM) | -0.5 | 0.49 | -0.4 |
| Cc1c(C(=O)c2cccc3ccccc23)c2cccc3c2n1[C@H](CN1CCOCC1)CO3 [WIN 55,212-2 (Mesylate)] (compound 10 µM) | -2.24 | -0.84 | -3.25 |
| Cc1cccc(Cc2c[nH]cn2)c1C [Detomidine (hydrochloride)] (compound 10 µM) | -1 | 0.28 | 0.19 |
| O=C1CC[C@@]2(O)[C@H]3Cc4ccc(O)c5c4[C@@]2(CCN3CC2CC2)[C@H]1O5 [Naltrexone (Hydrochloride)] (compound 10 µM) | 0.88 | 0.25 | 1.41 |
| CN1CCC(c2c[nH]c3ccc(O)cc23)CC1 (compound 10 µM) | 0.22 | 0.55 | 0.06 |
| Cc1cccc(C)c1NC1=NCCCS1 [Xylazine (hydrochloride)] (compound 10 µM) | 0.73 | 0.79 | 0.89 |
